The supplement of paper PMC9433436
± gives the standard deviation of the averaged measurements. In all, about 4,100 sequences were measured (“relative kcat/Km (krel) vs genomic leader AAAGAU”: median about 1.7, highest 2% from about 6.5 on). The full list was thinned out, with the highest values kept by preference.

Target: T1, E. coli RNase P holoenzyme (M1 P RNA + rnpA protein) (UniProt P0A7Y8)
T1 sequence: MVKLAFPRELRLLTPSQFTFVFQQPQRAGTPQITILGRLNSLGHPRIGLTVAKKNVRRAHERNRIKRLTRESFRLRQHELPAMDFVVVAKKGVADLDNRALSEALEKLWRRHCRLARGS
Assay: relative kcat/Km (krel) vs genomic leader AAAGAU (relative (reference leader = 1)); higher = faster RNase P cleavage
Method: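 HTS-Kin: a pool of ptRNA-Met (21C construct) with all 4096 combinations of 5' leader nucleotides N(-6) to N(-1) was processed in vitro by E. coli RNase P (P RNA + rnpA/C5 protein) under multiple-turnover conditions at 37 C, pH 8, 17.5 mM MgCl2. Residual substrate was Illumina-sequenced at several fractions reacted, and relative kcat/Km (krel) was computed by internal competition kinetics, calibrated to the genomic leader (AAAGAU = 1). The listed hexamer is the varied N(-6)..N(-1) leader (DNA letters), and it sits between a fixed 5' stem-loop flank (GCAUGCACGAAAGUGCGUGCUAUGAA) and the mature tRNA-Met starting GGCUACGUAGCUCAGUUGG. Two technical replicates are averaged.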

[1] = fraction of substrate reacted: ~9-10% (9.79% repeat 1, 9.1% repeat 2)
[2] = fraction of substrate reacted: ~13-16% (15.68% repeat 1, 13.17% repeat 2)
[3] = fraction of substrate reacted: ~26-29% (28.66% repeat 1, 26.4% repeat 2)

| Sequence | relative kcat/Km [1] | relative kcat/Km [2] | relative kcat/Km [3] |
| --- | --- | --- | --- |
| CACAAT | 3.85 ± 1.2 | 4.61 ± 0.51 | 6.78 ± 2.9 |
| TTTTGC | 3.65 ± 1.3 | 4.42 ± 1.1 | 6.61 ± 2.8 |
| ACCTAT | 3.74 ± 1.7 | 4.66 ± 0.24 | 6.39 ± 2.5 |
| ATCAGA | 3.76 ± 2 | 4.59 ± 0.2 | 7.03 ± 1.9 |
| TGGTCT | – | – | 0.817 ± 0.39 |
| GTCGTA | 2.55 ± 1.1 | 2.7 ± 0.23 | 3.88 ± 0.79 |
| ATCCAA | 3.15 ± 0.43 | 4.2 ± 1.2 | 6.3 ± 2.3 |
| TGGACC | 0.825 ± 0.51 | 0.618 ± 0.3 | 0.551 ± 0.0088 |
| ACTCGT | – | – | 2.02 ± 1.7 |
| CTTGGA | 1.23 ± 1.1 | 1.2 ± 0.45 | 1.15 ± 0.8 |
| CTTCCC | 1.37 ± 0.18 | 1.5 ± 1.2 | 1.93 ± 0.53 |
| AGCACG | – | – | 1.13 ± 0.11 |
| TCCAGA | 3.25 ± 0.89 | 4.62 ± 0.77 | 7.93 ± 2.3 |
| TTCGCG | – | 2.32 ± 0.79 | 3.87 ± 0.24 |
| ATCTAT | 3.93 ± 1.4 | 5.38 ± 1 | 7.98 ± 3.7 |
| CTCCTT | 3.67 ± 1.4 | 4.28 ± 0.77 | 6.06 ± 2.3 |
| AAGGGT | – | – | 0.872 ± 0.84 |
| TTCACG | 2.05 ± 1.9 | 2.41 ± 0.2 | 4.56 ± 1.4 |
| TATTAC | 3.92 ± 1.1 | 5.68 ± 0.93 | 7.86 ± 3.4 |
| CTCCTC | 3 ± 1.3 | 3.49 ± 0.19 | 4.95 ± 1.7 |
| AACGCA | 2.99 ± 1.6 | 3.18 ± 0.58 | 4.32 ± 1.4 |
| AACAGA | 3.71 ± 2.3 | 4.083 ± 0.036 | 5.65 ± 2.1 |
| GCCTTA | 2.94 ± 1.2 | 3.35 ± 0.54 | 5.21 ± 1.5 |
| GGGGAT | – | – | 1.93 ± 1.9 |
| ACGTTC | 2.18 ± 0.36 | 2.45 ± 0.76 | 3.59 ± 1.4 |
| GTACGC | 2 ± 0.098 | 2.7 ± 0.46 | 3.72 ± 1.3 |
| CAGGAG | 0.78 ± 0.77 | – | 0.626 ± 0.52 |

| Sequence | relative kcat/Km [1] | relative kcat/Km [2] | relative kcat/Km [3] |
| --- | --- | --- | --- |
| TTACAC | 4.14 ± 1.9 | 4.92 ± 0.61 | 6.4 ± 2.5 |
| TACCGG | – | – | 1.29 ± 0.22 |
| TTCTTA | 4.55 ± 1.2 | 5.9 ± 0.59 | 7.98 ± 3.2 |
| CCCTAC | 4.32 ± 1.6 | 5.08 ± 2.3 | 7.32 ± 3.6 |
| ACCCAT | 2.43 ± 0.83 | 2.95 ± 0.91 | 5.63 ± 2.4 |
| TGGCGG | 0.44 ± 0.28 | – | 0.962 ± 0.067 |
| TCCTCT | 3.55 ± 1.7 | 4.68 ± 1 | 6.72 ± 2.6 |
| AGAGAG | – | – | 1.16 ± 0.33 |
| ATCCGA | 4.57 ± 1.7 | 4.95 ± 0.73 | 7.19 ± 2.7 |
| CTGCGG | – | 0.228 ± 0.042 | 0.674 ± 0.39 |
| ATCATC | 3.27 ± 0.66 | 4.72 ± 0.78 | 6.25 ± 2.5 |
| TTTCTA | 2.15 ± 0.72 | 2.3 ± 0.57 | 2.89 ± 1.2 |
| CCTAAA | 2.53 ± 1.5 | 2.31 ± 0.051 | 3.14 ± 0.82 |
| TATGCC | 2.71 ± 0.41 | 1.72 ± 0.22 | 2.97 ± 1.5 |
| GACTCA | 3.33 ± 1.5 | 4.56 ± 0.1 | 5.69 ± 2.1 |
| TATGTG | – | – | 0.506 ± 0.12 |
| TTCGCT | 2.88 ± 1.4 | 3.06 ± 0.21 | 4.56 ± 1.4 |
| AAGATT | 1.89 ± 0.21 | 1.82 ± 0.21 | 2.06 ± 0.8 |
| GAATTA | 1.25 ± 0.15 | 1.82 ± 0.37 | 2.25 ± 0.75 |
| TTTAAA | 3.37 ± 1.6 | 3.88 ± 0.2 | 5.35 ± 2.1 |
| TTCACC | 3.91 ± 1.2 | 5.63 ± 0.6 | 8.13 ± 3 |
| CCGATG | – | – | 1.14 ± 0.71 |
| TTTGGG | – | – | 1.56 ± 1.5 |
| GGCGTC | 2.13 ± 1.2 | 1.48 ± 0.093 | 1.36 ± 0.024 |
| CGCGGA | 1.5 ± 1.2 | 1.39 ± 0.29 | 1.41 ± 0.58 |
| TTCTAA | 5.69 ± 2.2 | 7.17 ± 1.2 | 10.6 ± 4.1 |
